These results are taken from PubChem BioAssay (Tox21).

Several values for one entry are separate records, joined by “and”; a condition that tells them apart may be missing. Identical values can stand only once. Values without a mark were called inactive. Results filed as inconclusive are left out. A structure can be active in one record and inactive in another. Activity calls are given as the source filed them. Unless noted, the call rests on the fitted dose curve; in most records, active means well fitted curve in the direction sought with a large enough effect in the repeat runs; inconclusive means weak or mixed curves; inactive means no such curve, though single readings can be large; an effect the other way counts as inactive or inconclusive.

Experiment [1] can be described thus: qHTS assay to identify small molecule agonists of the hypoxia (HIF-1) signaling pathway - cell viability counter screen (AID 1224844; calls by dose curve; further: nearly all actives have a fitted effect of over 50% in size; further: potency means the concentration at half of the fitted maximal effect). In short, it runs like this:
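Luminescent ATP content (CellTiter-Glo, 30 min, room temperature) served as the viability measure in HRE-bla ME-180 cells exposed to compounds for 17 hrs in low-serum medium (0.5% dialyzed FBS).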
In general terms: In qHTS, concentration-response curves come from the screen itself.

Experiment [2] in a line: qHTS assay to identify small molecule agonists of the hypoxia (HIF-1) signaling pathway (AID 1224846; active means well fitted activation curve with a large enough effect in the signal ratio in the repeat runs, not every such curve was filed as active; the % refers to the signal ratio; further: on the % scale 0 is the no-effect control and ±100 the full control effect). The procedure, abridged:
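Measured by blue/green FRET after loading CCF4-AM: beta-lactamase expressed from a hypoxia response element in ME-180 cells. Test agents were delivered in DMSO and left 17 hrs; cells had been plated 5 hrs earlier in low-serum (0.5% dialyzed FBS) medium.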

Experiment [3] can be described thus: qHTS assay to identify small molecule agonists of H2AX - cell viability counter screen (AID 1224847; calls by dose curve; further: nearly all actives have a fitted effect of over 30% in size; further: potency means the concentration at half of the fitted maximal effect). In short, it runs like this:
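CHO-K1 wt, 1000 cells/well, o/n 37C; cpds 15 conc, 3 h 37C, 0.76% DMSO; CellTiter-Glo, 30 min RT, luminescence.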

Experiment [4] is described as follows: qHTS assay to identify small molecule antagonists of the estrogen related receptor (ERR) signaling pathway from Tox21 library (AID 1224848). Further: nearly all actives have a fitted effect of over 50% in size. Further: potency means the concentration at half of the fitted maximal effect. In short, it runs like this:
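Antagonist-mode screen of the Tox21 10K library in an NTP-provided ERR reporter cell line; 18 h compound exposure at 37 C, luminescence measured with ONE-Glo.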

A short description of experiment [5]: qHTS assay to identify small molecule agonists of the estrogen related receptor (ERR) signaling pathway from Tox21 library (AID 1224849; calls by dose curve; further: on the % scale 0 is the no-effect control and ±100 the full control effect; nearly all actives have a fitted effect of over 15% in size). The note with it: ERR reporter cell line, ONE-Glo luciferase, 18 h. In short, it runs like this:
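We plated ERR reporter cells, waited 6 h, added compounds in DMSO by pin tool and incubated them 18 h at 37 C. ONE-Glo was then added and luminescence read after 30 min.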

A short description of experiment [6]: qHTS RealTime-Glo MT Cell Viability Assay in HepG2 cells - 24 hour (AID 1224867). Further: on the % scale 0 is the no-effect control and ±100 the full control effect; nearly all actives have a fitted effect of over 50% in size. The procedure, abridged:
(§1)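 HepG2 cells were seeded at 600 cells/well together with NanoLuc luciferase and a cell-permeant prosubstrate, preincubated 5 h at 37 C/5% CO2, then pin-dosed with compounds in DMSO. Nonlytic luminescence from viable cells was read at each time point.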

The nature of experiment [7]: qHTS RealTime-Glo MT Cell Viability Assay in HEK293 cells - 32 hour (AID 1224868). Further: nearly all actives have a fitted effect of over 50% in size. Further: potency means the concentration at half of the fitted maximal effect. In short, it runs like this:
(§2)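 HEK293 cells were seeded at 600 cells/well together with NanoLuc luciferase and cell-permeant prosubstrate, preincubated 5 h at 37 C/5% CO2, then given compound in DMSO by pintool. Luminescence from viable-cell prosubstrate reduction was read repeatedly over 40 h.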

A short description of experiment [8]: A CellTox Green Cytotoxicity Assay to monitor cytotoxicity in HEK293 cells - 0 hour (AID 1224869). The procedure, abridged: (§3)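 Each value comes from one timepoint of a single continuous run in which HEK293 cells with CellTox Green were exposed to compound for up to 40 h at 37 C, dye fluorescence rising with cell death.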
Experiment [9] is described as follows: qHTS RealTime-Glo MT Cell Viability Assay in HepG2 cells - 40 hour (AID 1224870). In short, it runs like this:
(§4)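 Real-time viability: cells seeded at 600 per well together with NanoLuc and cell-permeant prosubstrate, compounds added after 5 h incubation. Luminescence tracked at 0, 8, 16, 24, 32 and 40 h of exposure.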

Experiment [10] can be described thus: A CellTox Green Cytotoxicity Assay to monitor cytotoxicity in HEK293 cells - 40 hour (AID 1224871). Further: on the % scale 0 is the no-effect control and ±100 the full control effect; nearly all actives have a fitted effect of over 45% in size. The procedure, abridged:
as §3

The nature of experiment [11]: qHTS RealTime-Glo MT Cell Viability Assay in HEK293 cells - 16 hour (AID 1224872). Further: nearly all actives have a fitted effect of over 50% in size. Further: potency means the concentration at half of the fitted maximal effect. In short, it runs like this:
as §2

The nature of experiment [12]: qHTS RealTime-Glo MT Cell Viability Assay in HepG2 cells - 8 hour (AID 1224873). Further: on the % scale 0 is the no-effect control and ±100 the full control effect; nearly all actives have a fitted effect of over 55% in size. The procedure, abridged:
as §4

The nature of experiment [13]: qHTS RealTime-Glo MT Cell Viability Assay in HEK293 cells - 40 hour (AID 1224874). Further: nearly all actives have a fitted effect of over 50% in size. Further: potency means the concentration at half of the fitted maximal effect. On max response: on the % scale 0 is the no-effect control and ±100 the full control effect. The note with it: RealTime-Glo luminescence; max response: hits give low values. The procedure, abridged: (§5)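 qHTS format; HEK293 cells with NanoLuc/prosubstrate reagent, 37 C/5% CO2 for 5 h pre-dosing; compounds 23 nL in DMSO; luminescence at each time point reflects viable cells.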
Experiment [14] is described as follows: A CellTox Green Cytotoxicity Assay to monitor cytotoxicity in HEK293 cells - 24 hour (AID 1224875). Further: on the % scale 0 is the no-effect control and ±100 the full control effect; nearly all actives have a fitted effect of over 45% in size. The procedure, abridged:
as §3

Experiment [15] can be described thus: A CellTox Green Cytotoxicity Assay to monitor cytotoxicity in HepG2 cells - 16 hour (AID 1224876). Further: nearly all actives have a fitted effect of over 45% in size. Further: potency means the concentration at half of the fitted maximal effect. The procedure, abridged:
(§6)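 Continuous culture of HepG2 cells with a membrane-impermeant DNA dye; rising fluorescence marks dead cells. Compound exposure lasted up to 40 h at 37 C, with reads every 8 h from 0 h.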

Experiment [16] can be described thus: qHTS RealTime-Glo MT Cell Viability Assay in HepG2 cells - 32 hour (AID 1224877). Further: on the % scale 0 is the no-effect control and ±100 the full control effect; nearly all actives have a fitted effect of over 55% in size. In short, it runs like this:
as §1

A short description of experiment [17]: A CellTox Green Cytotoxicity Assay to monitor cytotoxicity in HepG2 cells - 24 hour (AID 1224878). Further: nearly all actives have a fitted effect of over 45% in size. Further: potency means the concentration at half of the fitted maximal effect. On Cytotoxicity: on the % scale 0 is the no-effect control and ±100 the full control effect. The procedure, abridged:
as §6

Experiment [18] is described as follows: A CellTox Green Cytotoxicity Assay to monitor cytotoxicity in HepG2 cells - 40 hour (AID 1224879). Further: nearly all actives have a fitted effect of over 40% in size. Further: potency means the concentration at half of the fitted maximal effect. In short, it runs like this:
as §6

The nature of experiment [19]: qHTS RealTime-Glo MT Cell Viability Assay in HEK293 cells - 0 hour (AID 1224880). In short, it runs like this:
as §5

Experiment [20] in a line: qHTS assay to identify small molecule agonists of H2AX (AID 1224845; active means well fitted activation curve with a large enough effect in the signal ratio in the repeat runs, not every such curve was filed as active; the % refers to the signal ratio; further: potency means the concentration at half of the fitted maximal effect). In short, it runs like this: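 Phospho-H2AX Ser139 measured by HTRF (ex 320 nm; em 665 and 620 nm) after 24 hr antibody incubation. Compounds, 15 concentrations, 0.76% DMSO, were applied to CHO-K1 cells for 3hr at 37C before lysis.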
The mark [21] stands for this setting: at 92.4 µM (top of the series) unless noted.

Regarding `COc1ccc(N)cc1N`, the Potency result in experiment [1], in experiment [6], in experiment [8], in experiment [9], in experiment [10] and in experiment [12] was “inactive” each time. Moreover, the Potency result in [14], in experiment [15], in experiment [16], in [17], in experiment [18] and in experiment [19] was “inactive” throughout. Also, in experiment [2], the result was inactive. In addition, the Potency in experiment [3] was 41.4 µM (active) and 54.4 µM (active); in experiment [4], 63.1 µM (active) and 14.7 µM (active); in experiment [7], 45 µM (active); in experiment [11] it was 35.8 µM (active); in experiment [13], 50.5 µM (active). Besides, the activity change, positive = activation was -34.8% in experiment [5] (at 42.5 µM (top of the series)) and -69.2% in experiment [5] (at 92.4 µM (top of the series)). The max response in experiment [13] is -27.7%.
`CC(=O)[O-].CC(=O)[O-].O.O.[Cd+2]`: the Potency in experiment [1] is 34.2 µM (active); in experiment [20] it was 62.7 µM (active); in experiment [13] it was 15.3 µM (active); in [17], 48.3 µM (active); in [18], 27.2 µM (active). Further, the Potency entry in experiment [8], in experiment [9], in [12] and in experiment [19] was “inactive” in each case.
For the compound `CCOP(=S)(OCC)SCCS(=O)(=O)CC`, the Potency entry in experiment [1], in experiment [3], in [4], in experiment [6], in [7] and in experiment [9] was “inactive” throughout. The Potency result in experiment [10], in experiment [11], in experiment [14], in [15], in [16] and in [17] was “inactive” in each case. For the same compound, the Potency result in [18] and in experiment [19] was “inactive” in each case. Moreover, the compound was called inactive in experiment [2]. Further, in [5] (setting [21]), the activity change, positive = activation was 1.7%.
For the compound `O=[N+]([O-])c1ccc(Oc2ccc(C(F)(F)F)cc2[N+](=O)[O-])cc1`, the Potency result in experiment [1], in experiment [3], in [8], in experiment [9], in experiment [10] and in experiment [14] was “inactive” each time. In addition, the Potency result in experiment [15], in experiment [16], in experiment [17], in [18] and in experiment [19] was “inactive” throughout. Also, the compound was called inactive in experiment [2]. In addition, in experiment [5] (setting [21]), the activity change, positive = activation is -23.5%. Besides, the Potency in [7] and in experiment [11] was 19.5 µM (active) each time.
In the case of `CCOP(=S)(OCC)OC(Cl)C(Cl)(Cl)Cl` (stereo not given), the Potency entry in [1], in [3], in experiment [4], in experiment [6], in [7] and in experiment [8] was “inactive” in each case. For the same compound, the Potency result in experiment [9], in [11], in experiment [12], in experiment [15], in experiment [16] and in experiment [17] was “inactive” each time. Also, the Potency result in experiment [18] and in experiment [19] was “inactive” in each case. Also, the outcome in experiment [2] was inactive. Besides, the activity change, positive = activation in experiment [5] (setting [21]) is 4.56%. Also, the max response in experiment [13] is -10.7%.
Consider `Cl/C=C\CCl`, for which the Potency entry in experiment [1], in [3], in experiment [4], in experiment [7], in [8] and in experiment [9] was “inactive” each time. In addition, the Potency entry in experiment [10], in [11], in [14], in experiment [15], in [16] and in experiment [17] was “inactive” each time. For the same compound, the Potency entry in experiment [18] and in [19] was “inactive” each time. In [2], the call was inactive. Moreover, the activity change, positive = activation in experiment [5] (setting [21]) was 3.81%. Moreover, in experiment [13], the max response is 11.8%.
Turning to `O=C(O)COc1nc(Cl)c(Cl)cc1Cl`, the Potency result in experiment [1], in experiment [3], in [9], in [11], in experiment [12] and in experiment [16] was “inactive” throughout. Further, the Potency result in experiment [18] and in experiment [19] was “inactive” each time. The compound was classed as inactive in experiment [2]. In addition, the Potency in experiment [15] is 12.6 µM (active).
